# Measured values published in article PMC7862700, “An all-to-all approach to the identification of sequence-specific readers for epigenetic DNA modifications on cytosine”.
# Assays:
# Experiment in all cases: DAPPL (digital affinity profiling via proximity ligation, sequencing); 10 mM Tris-HCl pH 7.5, 50 mM NaCl, 1 mM DTT, 4% glycerol, room temperature, 30 min; GST-TFs on glutathione beads, 16-mer random dsDNA library, 0.1% formaldehyde crosslink after washing; high values mean tight binding
# FEV = target: T1, FEV (Homo sapiens, UniProt Q99581 1-238); conditions: protein: recombinant; tags: N-terminal GST; dsDNA, one strand shown
# T1 sequence: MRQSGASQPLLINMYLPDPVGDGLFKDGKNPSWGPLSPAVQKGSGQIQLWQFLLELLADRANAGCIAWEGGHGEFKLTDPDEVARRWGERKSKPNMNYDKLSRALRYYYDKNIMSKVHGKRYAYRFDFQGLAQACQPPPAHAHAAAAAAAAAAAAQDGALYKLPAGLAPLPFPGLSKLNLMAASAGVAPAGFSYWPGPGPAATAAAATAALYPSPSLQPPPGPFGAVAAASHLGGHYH
# Method in brief: (§1)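 GST fusions of human transcription factors were expressed in yeast and captured with glutathione beads. Once given DNA barcodes and pooled alongside a tag-only sample, they were incubated for 30 min at room temperature with 200 nmole of a random double-stranded 16-mer DNA library in Tris/NaCl/DTT/glycerol buffer, then washed, crosslinked (0.1% formaldehyde), proximity-ligated, PCR-amplified and sequenced on an Illumina NextSeq500. The binding signal of each hexamer is its read frequency for a factor divided by its frequency for the tag-only sample.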
# ETV5 = ETV5 (Homo sapiens, UniProt P41161 1-510); conditions: protein: recombinant; tags: N-terminal GST; dsDNA, one strand shown
# Chain of ETV5 (P41161 whole entry): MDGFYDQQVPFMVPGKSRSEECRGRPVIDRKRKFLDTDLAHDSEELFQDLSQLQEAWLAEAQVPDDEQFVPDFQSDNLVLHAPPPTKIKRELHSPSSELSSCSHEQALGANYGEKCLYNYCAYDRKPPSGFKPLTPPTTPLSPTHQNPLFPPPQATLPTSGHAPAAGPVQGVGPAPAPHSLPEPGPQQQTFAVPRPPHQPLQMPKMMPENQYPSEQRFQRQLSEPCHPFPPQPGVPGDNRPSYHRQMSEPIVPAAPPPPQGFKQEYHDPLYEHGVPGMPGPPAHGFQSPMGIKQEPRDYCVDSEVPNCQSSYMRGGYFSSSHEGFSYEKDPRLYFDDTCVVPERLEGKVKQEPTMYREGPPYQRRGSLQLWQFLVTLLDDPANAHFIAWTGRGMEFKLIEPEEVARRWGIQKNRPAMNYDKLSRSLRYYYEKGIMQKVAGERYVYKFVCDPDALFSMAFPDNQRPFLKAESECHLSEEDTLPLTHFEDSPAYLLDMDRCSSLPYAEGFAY
# Method in brief: as §1
# HSF1 = HSF1 (Homo sapiens, UniProt Q00613 1-529); conditions: protein: recombinant; tags: N-terminal GST; chain copies: 3; dsDNA, one strand shown
# Chain of HSF1 (Q00613 whole entry): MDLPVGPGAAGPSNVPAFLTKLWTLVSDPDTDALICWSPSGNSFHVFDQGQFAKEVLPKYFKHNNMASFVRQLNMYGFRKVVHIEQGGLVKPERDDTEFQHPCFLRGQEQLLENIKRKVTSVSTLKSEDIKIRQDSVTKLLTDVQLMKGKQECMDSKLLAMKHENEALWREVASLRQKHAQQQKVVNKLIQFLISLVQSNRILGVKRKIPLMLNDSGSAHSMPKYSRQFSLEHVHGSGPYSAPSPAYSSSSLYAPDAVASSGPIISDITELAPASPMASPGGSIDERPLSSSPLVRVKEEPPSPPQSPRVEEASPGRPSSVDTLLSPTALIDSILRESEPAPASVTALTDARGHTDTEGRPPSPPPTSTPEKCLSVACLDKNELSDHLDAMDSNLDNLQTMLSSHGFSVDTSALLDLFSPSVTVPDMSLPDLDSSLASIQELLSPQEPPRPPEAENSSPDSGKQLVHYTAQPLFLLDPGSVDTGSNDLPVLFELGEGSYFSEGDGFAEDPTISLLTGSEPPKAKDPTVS
# Method in brief: as §1
# SPIC = target: T2, SPIC (Homo sapiens, UniProt Q8N5J4 1-248); conditions: protein: recombinant; tags: N-terminal GST; dsDNA, one strand shown
# T2 sequence: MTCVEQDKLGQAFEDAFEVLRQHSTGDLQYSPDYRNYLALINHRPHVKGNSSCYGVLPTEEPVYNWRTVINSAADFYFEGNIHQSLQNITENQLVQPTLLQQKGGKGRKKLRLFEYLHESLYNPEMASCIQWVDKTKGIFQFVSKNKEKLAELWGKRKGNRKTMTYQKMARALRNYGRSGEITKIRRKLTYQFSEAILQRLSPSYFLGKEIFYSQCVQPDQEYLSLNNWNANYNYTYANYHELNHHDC
# Method in brief: as §1
# ELF4 = ELF4 (Homo sapiens, UniProt Q99607 1-663); conditions: protein: recombinant; tags: N-terminal GST; dsDNA, one strand shown
# Chain of ELF4 (Q99607 whole entry): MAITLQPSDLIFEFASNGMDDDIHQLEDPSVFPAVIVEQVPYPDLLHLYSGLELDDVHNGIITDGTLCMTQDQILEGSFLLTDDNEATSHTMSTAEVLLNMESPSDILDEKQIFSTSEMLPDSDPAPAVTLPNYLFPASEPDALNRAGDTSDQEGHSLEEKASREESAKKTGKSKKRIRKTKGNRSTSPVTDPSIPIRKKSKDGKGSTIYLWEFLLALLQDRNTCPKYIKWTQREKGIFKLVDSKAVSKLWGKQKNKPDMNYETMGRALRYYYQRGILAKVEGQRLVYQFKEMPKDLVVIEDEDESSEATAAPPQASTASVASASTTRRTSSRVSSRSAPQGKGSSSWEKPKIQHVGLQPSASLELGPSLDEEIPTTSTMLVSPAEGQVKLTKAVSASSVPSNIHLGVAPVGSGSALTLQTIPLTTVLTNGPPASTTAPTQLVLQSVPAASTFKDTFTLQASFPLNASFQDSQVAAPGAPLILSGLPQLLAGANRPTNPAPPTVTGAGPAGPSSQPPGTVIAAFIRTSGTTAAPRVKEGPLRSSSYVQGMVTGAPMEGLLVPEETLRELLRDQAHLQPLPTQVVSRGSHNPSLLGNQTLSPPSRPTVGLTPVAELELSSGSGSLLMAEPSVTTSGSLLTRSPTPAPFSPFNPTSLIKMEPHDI
# Method in brief: as §1
# ELK4 = target: T3, ELK4 (Homo sapiens, UniProt P28324-2 1-405); conditions: protein: recombinant; tags: N-terminal GST; dsDNA, one strand shown
# T3 sequence: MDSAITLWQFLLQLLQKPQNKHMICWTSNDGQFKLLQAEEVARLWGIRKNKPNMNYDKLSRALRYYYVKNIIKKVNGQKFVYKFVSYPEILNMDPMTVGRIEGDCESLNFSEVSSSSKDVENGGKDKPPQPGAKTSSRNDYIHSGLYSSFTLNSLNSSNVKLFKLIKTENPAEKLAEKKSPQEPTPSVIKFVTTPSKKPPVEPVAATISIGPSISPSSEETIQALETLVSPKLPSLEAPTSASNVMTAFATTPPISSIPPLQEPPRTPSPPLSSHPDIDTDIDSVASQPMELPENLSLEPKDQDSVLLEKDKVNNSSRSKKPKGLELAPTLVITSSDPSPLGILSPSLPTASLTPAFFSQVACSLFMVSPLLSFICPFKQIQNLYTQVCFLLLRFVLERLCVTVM
# Method in brief: as §1
# ETV2 = target: T4, ETV2 (Homo sapiens, UniProt O00321 1-342); conditions: protein: recombinant; tags: N-terminal GST; dsDNA, one strand shown
# T4 sequence: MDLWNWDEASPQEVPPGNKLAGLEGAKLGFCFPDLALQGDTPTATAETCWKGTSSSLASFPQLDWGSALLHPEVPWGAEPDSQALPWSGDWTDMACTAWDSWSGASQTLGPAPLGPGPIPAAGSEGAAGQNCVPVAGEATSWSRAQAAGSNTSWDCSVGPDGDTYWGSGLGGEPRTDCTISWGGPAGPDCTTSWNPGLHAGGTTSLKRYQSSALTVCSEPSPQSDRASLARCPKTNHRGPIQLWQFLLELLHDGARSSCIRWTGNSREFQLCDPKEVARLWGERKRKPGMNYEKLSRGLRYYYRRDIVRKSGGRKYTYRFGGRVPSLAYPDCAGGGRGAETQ
# Method in brief: as §1
# ELF3 = target: T5, ELF3 (Homo sapiens, UniProt P78545 1-371); conditions: protein: recombinant; tags: N-terminal GST; dsDNA, one strand shown
# T5 sequence: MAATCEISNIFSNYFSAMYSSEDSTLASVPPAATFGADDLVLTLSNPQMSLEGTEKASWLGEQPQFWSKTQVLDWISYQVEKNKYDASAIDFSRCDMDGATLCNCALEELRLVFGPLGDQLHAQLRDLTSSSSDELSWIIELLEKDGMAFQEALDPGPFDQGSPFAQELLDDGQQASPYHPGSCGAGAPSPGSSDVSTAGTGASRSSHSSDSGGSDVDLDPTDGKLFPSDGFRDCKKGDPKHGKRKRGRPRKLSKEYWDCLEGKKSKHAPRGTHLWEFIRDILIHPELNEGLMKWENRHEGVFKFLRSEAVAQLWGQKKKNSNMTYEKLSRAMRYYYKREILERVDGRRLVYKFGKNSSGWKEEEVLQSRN
# Method in brief: as §1
# CRX = CRX (Homo sapiens, UniProt O43186 1-299); conditions: protein: recombinant; tags: N-terminal GST; dsDNA, one strand shown
# Chain of CRX (O43186 whole entry): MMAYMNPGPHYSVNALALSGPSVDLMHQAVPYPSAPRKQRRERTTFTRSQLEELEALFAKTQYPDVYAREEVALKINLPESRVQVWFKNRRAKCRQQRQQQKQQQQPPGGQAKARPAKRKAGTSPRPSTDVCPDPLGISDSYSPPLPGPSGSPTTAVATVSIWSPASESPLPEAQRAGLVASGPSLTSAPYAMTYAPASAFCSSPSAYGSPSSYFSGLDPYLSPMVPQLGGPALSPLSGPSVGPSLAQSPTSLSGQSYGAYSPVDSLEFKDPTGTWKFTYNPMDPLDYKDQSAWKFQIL
# Method in brief: as §1
# ETV1 = ETV1 (Homo sapiens, UniProt P50549 1-477); conditions: protein: recombinant; tags: N-terminal GST; dsDNA, one strand shown
# Chain of ETV1 (P50549 whole entry): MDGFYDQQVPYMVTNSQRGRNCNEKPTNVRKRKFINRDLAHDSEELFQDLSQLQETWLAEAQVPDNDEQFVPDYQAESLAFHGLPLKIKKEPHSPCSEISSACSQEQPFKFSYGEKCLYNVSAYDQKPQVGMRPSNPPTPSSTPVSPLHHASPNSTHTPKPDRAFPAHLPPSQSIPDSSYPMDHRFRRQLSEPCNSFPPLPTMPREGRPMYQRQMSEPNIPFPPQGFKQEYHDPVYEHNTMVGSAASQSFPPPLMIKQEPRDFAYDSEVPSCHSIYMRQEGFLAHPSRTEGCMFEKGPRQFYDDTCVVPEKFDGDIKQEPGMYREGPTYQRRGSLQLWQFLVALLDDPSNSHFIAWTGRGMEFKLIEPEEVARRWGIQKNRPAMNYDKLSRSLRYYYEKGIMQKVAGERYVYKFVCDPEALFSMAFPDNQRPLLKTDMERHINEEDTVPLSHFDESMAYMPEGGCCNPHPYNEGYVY
# Method in brief: as §1
sequence,measurement,setting,value
AGAAAT,binding signal,FEV,"1.12 fold enrichment (6-mer frequency, TF over GST control)"
same,binding signal,ETV5,"1.17 fold enrichment (6-mer frequency, TF over GST control)"
same,binding signal,HSF1,"2.04 fold enrichment (6-mer frequency, TF over GST control)"
same,binding signal,SPIC,"1.22 fold enrichment (6-mer frequency, TF over GST control)"
same,binding signal,ELF4,"1.15 fold enrichment (6-mer frequency, TF over GST control)"
same,binding signal,ELK4,"1.03 fold enrichment (6-mer frequency, TF over GST control)"
same,binding signal,ETV2,"1.19 fold enrichment (6-mer frequency, TF over GST control)"
same,binding signal,ELF3,"1.2 fold enrichment (6-mer frequency, TF over GST control)"
same,binding signal,CRX,"1.35 fold enrichment (6-mer frequency, TF over GST control)"
same,binding signal,ETV1,"1.13 fold enrichment (6-mer frequency, TF over GST control)"
